RAD52 inh = blocks human RAD52 DNA annealing; recombinant RAD52 DNA annealing, FRET fluorescence; inhibition, % at 18.7 µM; actives 0.46% (n = 360,000); AID 651710;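 active = every replicate showing at least 50% inhibition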
MLL AF4-AF9 inh = inhibitors of human MLL-AF4/AF9 interaction; inhibition, % at 10 µM; P42568; actives 0.47% (n = 350,000); AlphaScreen, biotin-AF4 peptide binding to FLAG-AF9;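 active = every replicate reaching a set inhibition limit, whatever the replicate mean, cut at about 25% in these data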
FGF22 binding = shifts melting point of recombinant human FGF22 | recombinant FGF22 thermal shift, SYPRO orange fluorescence; percent of sucrose octasulfate shift, DMSO zero | activity (Tm shift, normalised), % at 9.99 µM | Q9HCT0 | actives 1.5% (n = 340,000);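 active = mean Tm shift, scaled 0 neutral to 100 positive control, at about 1.3% or above, every replicate too, limit read from the data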
ERAP1 HTS inh = ERAP1 (human) enzyme inhibition | Q9NZ08 | recombinant ERAP1, Leu-AMC fluorescence, 60 min | inhibition, % at 10.7 µM | actives 0.15% (n = 340,000) | AID 652197;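 active = mean replicate inhibition of at least 30%, or all replicates individually reaching that 30% level; inactive = mean below 30% and not every replicate reaching it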
Target sequence (Q9NZ08 whole entry, looked up): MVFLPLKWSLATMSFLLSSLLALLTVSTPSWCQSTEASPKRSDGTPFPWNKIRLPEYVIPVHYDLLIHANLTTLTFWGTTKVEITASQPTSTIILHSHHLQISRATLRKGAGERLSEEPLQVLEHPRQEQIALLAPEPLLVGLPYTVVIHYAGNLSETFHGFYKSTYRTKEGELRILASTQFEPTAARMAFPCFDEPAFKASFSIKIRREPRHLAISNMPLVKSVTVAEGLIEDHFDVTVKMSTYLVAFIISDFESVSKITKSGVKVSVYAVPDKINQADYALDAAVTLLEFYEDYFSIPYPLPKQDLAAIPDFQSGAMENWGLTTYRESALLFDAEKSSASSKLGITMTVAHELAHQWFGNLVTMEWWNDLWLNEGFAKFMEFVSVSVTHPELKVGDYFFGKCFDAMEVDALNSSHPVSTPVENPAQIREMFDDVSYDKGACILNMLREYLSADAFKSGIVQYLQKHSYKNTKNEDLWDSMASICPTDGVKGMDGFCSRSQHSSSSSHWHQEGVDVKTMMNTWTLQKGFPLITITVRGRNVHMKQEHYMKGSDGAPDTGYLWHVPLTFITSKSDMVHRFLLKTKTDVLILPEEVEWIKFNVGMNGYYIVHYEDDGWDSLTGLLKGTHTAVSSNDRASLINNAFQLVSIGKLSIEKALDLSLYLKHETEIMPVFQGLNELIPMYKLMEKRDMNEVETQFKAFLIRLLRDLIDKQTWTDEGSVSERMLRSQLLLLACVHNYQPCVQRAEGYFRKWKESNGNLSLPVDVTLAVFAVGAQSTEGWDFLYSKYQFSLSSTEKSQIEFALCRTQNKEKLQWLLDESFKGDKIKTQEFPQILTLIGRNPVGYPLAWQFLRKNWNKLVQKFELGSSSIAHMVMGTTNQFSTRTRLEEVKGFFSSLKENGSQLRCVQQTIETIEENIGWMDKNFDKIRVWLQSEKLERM
DENV2 CPE rescue = DENV2-induced cell death inhibition. AID 651640. CPE inhibition, % at 9.99 µM. DENV2-infected cells, cytopathic effect rescue, plate reader. actives 1.7% (n = 350,000); in the data active = CPE inhibition above about 20%, passing the limit was not always enough; tested in BHK-21 cells
Each line names hits and unclear results; the compound was inactive in the other large screens; ! = a repeat was not active. Hits are enriched below; roughly 4% of the tested compounds scored in any of these assays.

C[C@@H]1CCCCO[C@@H](CN(C)Cc2ccc(C(F)(F)F)cc2)[C@H](C)CN([C@H](C)CO)C(=O)c2cc(N(C)C)ccc2O1	MLL AF4-AF9 inh 40
O=C(NCC1CCCCC1)c1cccnc1	none
COc1ccc2c3c(n(C)c2c1)[C@H](CO)N(C(=O)c1cccnc1)CC31CN(C)C1	none (no result: RAD52 inh, FGF22 binding, ERAP1 HTS inh)
CCOC(=O)c1cc(-c2ccccc2C)nn1Cc1cc(C)no1	DENV2 CPE rescue 32.0
Cc1ccc(-c2ccc3c(c2)O[C@@H](CN(C)C(=O)Nc2ccc(F)cc2)[C@@H](C)CN([C@@H](C)CO)S3(=O)=O)cc1	DENV2 CPE rescue 30
O=C1Nc2ccc(Br)cc2/C1=N\N=C\C1=C(N2CCOCC2)C(=C/c2ccccc2)/CC1	none
COc1ccccc1C(=O)NCCC(=O)N1CCN(C(=O)c2ccco2)CC1	DENV2 CPE rescue inconclusive
COC(=O)c1ccc(COc2ccccc2/C=C(\C#N)C(=O)Nc2ccc(C)cc2C)cc1	ERAP1 HTS inh 37
CC1(C)C2CC=C(/C=N/NC(=O)c3ccccc3O)C1C2 (centres undefined)	FGF22 binding 43
COc1ccc(NC(=O)N(C)C[C@@H]2OCCCC[C@H](C)Oc3ccc(NC(=O)C4CCCCC4)cc3C(=O)N([C@H](C)CO)C[C@H]2C)cc1	none
CN1C(=O)c2cc(NS(C)(=O)=O)ccc2OC[C@@H]2O[C@@H](CC(=O)NC3CCCCC3)CC[C@H]21	none
CCCNC(=O)C[C@H]1CC[C@@H]2[C@@H](COc3ccc(NC(=O)c4cccc(Cl)c4)cc3C(=O)N2C)O1	none (no result: ERAP1 HTS inh, DENV2 CPE rescue)
Cc1noc(C)c1NC(=O)N(C)C[C@H]1OCCCC[C@H](C)Oc2ccc(N(C)C)cc2C(=O)N([C@H](C)CO)C[C@@H]1C	none
CCOC(=O)[C@]12CCCC=C1N(Cc1ccccc1)C(=O)[C@H](CC(=O)NCc1cccs1)C2	DENV2 CPE rescue 55
COc1cc(CC(=O)Nc2ccccc2N2CCOCC2)cc(OC)c1OC	FGF22 binding 42.9
C[C@@H]1CN([C@@H](C)CO)S(=O)(=O)c2ccc(-c3ccc(C(=O)N(C)C)cc3)cc2O[C@@H]1CN(C)C(=O)C1CCCCC1	MLL AF4-AF9 inh 30
Cc1ccc2c(c1)sc(=NC(=O)c1cccs1)n2C	FGF22 binding 43 (no result: DENV2 CPE rescue)
Cn1cc(CN(CCO)Cc2cccs2)c(-c2ccccc2F)n1	FGF22 binding 42.9
COc1ccc(CNCc2cc(OC)ccc2OC)cc1	none
Cc1noc(C)c1NC(=O)Nc1ccc2c(c1)C(=O)N([C@H](C)CO)C[C@H](C)[C@H](CN(C)S(=O)(=O)c1ccc(F)cc1)OCCCC[C@H](C)O2	none (no result: FGF22 binding)
C[C@@H](NC(=O)C[C@H]1C[C@@H]2c3cc(NC(=O)C4CCOCC4)ccc3O[C@@H]2[C@@H](CO)O1)c1ccccc1	none
CN(CCc1ccccn1)C(=O)CCC1CCCN(C(=O)c2ccc3c(c2)OCCO3)C1 (centres undefined)	none (no result: DENV2 CPE rescue)
O=C(COc1ccc2ccc(=O)oc2c1)Nc1ccc(N2CCCCC2)cc1	RAD52 inh 66, MLL AF4-AF9 inh 47
CCOC(=O)c1c(C)n(C)c2ccc(OCC(O)CN3CCN(C)CC3)cc12 (centres undefined)	none (no result: ERAP1 HTS inh)
O=C(Nc1ccc(F)cc1)N[C@@H]1C=C[C@H](CC(=O)N2CCOCC2)O[C@H]1CO	none
O=C(C[C@H]1CC[C@H](NC(=O)c2cccc(F)c2)[C@@H](CO)O1)NCc1ccccc1	none
CC(C)C(NC(=O)CCNC(=O)c1ccc([N+](=O)[O-])cc1)c1nc2ccccc2[nH]1 (centres undefined)	ERAP1 HTS inh 67
O=C(c1ccccc1)N1CC[C@@H]2[C@H](CO)Nc3ccc(C#Cc4cccc(F)c4)cc3[C@@H]21	DENV2 CPE rescue 116 (no result: RAD52 inh, MLL AF4-AF9 inh, ERAP1 HTS inh)
O=C(Nc1ccc(F)cc1)N1[C@@H]2CNC[C@H]1C2c1ccc(-c2ccccc2)cc1 (some centres undefined)	RAD52 inh 55! (no result: FGF22 binding)
COCCNC(=O)/C(C#N)=C/c1ccc(O)c([N+](=O)[O-])c1	FGF22 binding 43 (no result: DENV2 CPE rescue)
COc1cccc(CN2[C@@H]3CN(C(=O)c4ccncc4)c4ccccc4[C@@H]3[C@@H]2CO)c1	DENV2 CPE rescue 21
COC(=O)CSc1nnc(CNC(=O)c2ccccc2F)n1-c1ccc(F)cc1	none
Cc1nn(C)c(C(=O)NNC(=S)NC2CCCCC2)c1Br	FGF22 binding 43.0
O=C(Nc1ccc(F)cc1)Nc1ccccc1NS(=O)(=O)c1cccs1	FGF22 binding 49
COc1cc(/C=N/NC(=O)c2ccncc2)ccc1OC(=O)c1ccccc1Cl	FGF22 binding 43.4
CCOc1ccc(OCC(=O)N(C)c2c(N)n(Cc3ccccc3)c(=O)[nH]c2=O)cc1	DENV2 CPE rescue 25
Cc1ccccc1S(=O)(=O)N1C[C@H](O)COC[C@@H]2O[C@@H](CC(=O)NCCc3ccccc3)CC[C@H]21	RAD52 inh 58
COc1ccc(C=C2CS(=O)(=O)CC(=Cc3ccc(OC)cc3)C2=O)cc1	FGF22 binding 44.4
Cc1noc(C)c1NC(=O)Nc1ccc2c(c1)C(=O)N([C@@H](C)CO)C[C@H](C)[C@H](CN(C)Cc1ccccc1)O2	DENV2 CPE rescue 23.2
COc1ccc2c3c(n(C)c2c1)[C@H](CO)N(C(=O)CN(C)C)CC31CCN(C(=O)NC(C)C)CC1	none
CC(/C=N\N1CCN(Cc2ccc(C)cc2)CC1)=C\c1ccccc1	FGF22 binding 44
O=C(c1ccccc1)N1CC[C@H]2[C@H](CO)Nc3ccc(C#Cc4cccc(F)c4)cc3[C@H]21	DENV2 CPE rescue 64 (no result: RAD52 inh, MLL AF4-AF9 inh, ERAP1 HTS inh)
COC(=O)[C@]12CCCCC=C1N(Cc1ccco1)C(=O)[C@H](CC(=O)N1CCC(c3ccccc3)CC1)C2	none
CC1Cc2ccccc2N1S(=O)(=O)c1cccc(C(=O)NCc2ccncc2)c1 (centres undefined)	none
COc1ccc2c3c([nH]c2c1)[C@H](CO)N(Cc1cccc(Cl)c1)CC31CN(C(C)=O)C1	none
Cc1ccccc1S(=O)(=O)N1C[C@@H](O)COC[C@H]2O[C@H](CC(=O)NCCc3ccccc3)CC[C@@H]21	RAD52 inh 72
C[C@@H]1CN([C@H](C)CO)C(=O)c2ccccc2-c2ccccc2CO[C@@H]1CN(C)C(=O)[C@H]1CCCN1C	DENV2 CPE rescue 78.6
C[C@@H]1CCCCO[C@@H](CN(C)Cc2ccc(C(F)(F)F)cc2)[C@H](C)CN([C@@H](C)CO)C(=O)c2cc(N(C)C)ccc2O1	MLL AF4-AF9 inh 32
COc1ccccc1CN1[C@@H](CO)[C@@H]2c3ccccc3N(C(=O)c3cccnc3)C[C@@H]21	MLL AF4-AF9 inh 44
O=C(C[C@H]1CC[C@H]2[C@@H](COC[C@H](O)CN2Cc2ccc(F)cc2)O1)N1CCc2ccccc2C1	none
O=C(Cn1c2ccccc2c(=O)c2cc([N+](=O)[O-])ccc21)Nc1ccccc1Cl	none
COc1ccccc1C/C(N)=N/OC(=O)COc1cccc(C)c1C	none
CCOCC(=O)NC1CCc2cc(OC)c(OC)c(OC)c2-c2ccc(SC)c(=O)cc21 (centres undefined)	FGF22 binding 43.2
O=C(Cc1ccccc1)N1CC2(C1)[C@@H](c1ccccc1)[C@H](CO)N2C(=O)Cc1ccccc1	none
N[C@H]1CC[C@H](CCn2cc(-c3ccccn3)nn2)O[C@@H]1CO	none
CC(C)C#Cc1ccc2c(c1)O[C@@H](CN(C)C(=O)CN(C)C)[C@@H](C)CN([C@@H](C)CO)S2(=O)=O	DENV2 CPE rescue 30.7
O=C(C[C@@H]1CC[C@@H]2[C@H](COC[C@@H](O)CN2Cc2ccc(F)cc2)O1)NCCc1ccccc1	DENV2 CPE rescue 28
Cc1sc2nc(CN3CCCC3)nc(NCc3ccncc3)c2c1C	none
COc1ccc2c3c([nH]c2c1)[C@@H](CO)N(C(=O)CN(C)C)CC31CN(Cc2ccncc2)C1	none (no result: RAD52 inh, FGF22 binding, ERAP1 HTS inh)
